Measured values as given in publication PMC11006913.

Key:
Assay in all cases: PBM; 200 nM protein, PBS
Conditions in all cases: dsDNA, one strand shown
VENTX = biological target: T1, VENTX (Homo sapiens, UniProt O95231 78-163, R121Q)
T1 sequence: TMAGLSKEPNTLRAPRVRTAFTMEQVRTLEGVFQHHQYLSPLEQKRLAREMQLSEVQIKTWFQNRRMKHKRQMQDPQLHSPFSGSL

HOXA4 [1] = biological target: HOXA4 (Homo sapiens, UniProt Q00056 201-287, W262R)
HOXA7 [2] = biological target: HOXA7 (Homo sapiens, UniProt P31268 116-202)
ALX4 [3] = biological target: ALX4 (Homo sapiens, UniProt Q9H161 200-286)
PRRX1 [4] = biological target: PRRX1 (Homo sapiens, UniProt P54821 80-166, F113S)
HOXB6 [5] = biological target: HOXB6 (Homo sapiens, UniProt P17509 132-218, K202E)
ALX4 [6] = biological target: ALX4 (Homo sapiens, UniProt Q9H161 200-286, Q225E)
HOXA2 = HOXA2 (Homo sapiens, UniProt O43364 129-215, R185T)
ALX1 [7] = biological target: ALX1 (Homo sapiens, UniProt Q15699 118-204, L144V)
ALX1 [8] = biological target: ALX1 (Homo sapiens, UniProt Q15699 118-204, L144R)
HOXA4 [9] = biological target: HOXA4 (Homo sapiens, UniProt Q00056 201-287)
MSX2 = MSX2 (Homo sapiens, UniProt P35548 130-214)
VAX1 [10] = biological target: VAX1 (Homo sapiens, UniProt Q5SQQ9 86-172, T142I)
HOXA7 [11] = biological target: HOXA7 (Homo sapiens, UniProt P31268 116-202, W177C)
ALX1 [12] = biological target: ALX1 (Homo sapiens, UniProt Q15699 118-204)
HOXA4 [13] = biological target: HOXA4 (Homo sapiens, UniProt Q00056 201-287, W262F)
PRRX1 [14] = biological target: PRRX1 (Homo sapiens, UniProt P54821 80-166)
VAX1 [15] = biological target: VAX1 (Homo sapiens, UniProt Q5SQQ9 86-172, K157R)
HOXB6 [16] = biological target: HOXB6 (Homo sapiens, UniProt P17509 132-218)
NKX2-5 = NKX2-5 (Homo sapiens, UniProt P52952 125-210)
Sequence of NKX2-5 (P52952 125-210): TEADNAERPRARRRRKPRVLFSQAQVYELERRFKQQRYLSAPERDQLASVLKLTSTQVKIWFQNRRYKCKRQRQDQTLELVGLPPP

Sequence of HOXA4 (Homo sapiens, UniProt Q00056 201-287) (Q00056 201-287): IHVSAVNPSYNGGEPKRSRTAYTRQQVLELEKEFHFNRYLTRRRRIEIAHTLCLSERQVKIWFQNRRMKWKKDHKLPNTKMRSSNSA
Sequence of HOXB6 (Homo sapiens, UniProt P17509 132-218, K202E) (P17509 132-218 K202E): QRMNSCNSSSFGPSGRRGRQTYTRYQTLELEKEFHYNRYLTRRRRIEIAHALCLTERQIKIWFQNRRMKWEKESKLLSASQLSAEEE
Sequence of ALX4 (Homo sapiens, UniProt Q9H161 200-286) (Q9H161 200-286): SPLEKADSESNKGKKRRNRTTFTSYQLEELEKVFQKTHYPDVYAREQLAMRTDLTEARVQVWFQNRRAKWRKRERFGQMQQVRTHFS
Sequence of ALX1 (Homo sapiens, UniProt Q15699 118-204) (Q15699 118-204): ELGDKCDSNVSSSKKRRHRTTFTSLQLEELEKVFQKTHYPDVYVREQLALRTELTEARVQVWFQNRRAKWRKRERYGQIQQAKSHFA
Sequence of VAX1 (Homo sapiens, UniProt Q5SQQ9 86-172, T142I) (Q5SQQ9 86-172 T142I): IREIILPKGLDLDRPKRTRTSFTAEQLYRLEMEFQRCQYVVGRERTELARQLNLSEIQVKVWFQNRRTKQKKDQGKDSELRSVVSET
Sequence of PRRX1 (Homo sapiens, UniProt P54821 80-166, F113S) (P54821 80-166 F113S): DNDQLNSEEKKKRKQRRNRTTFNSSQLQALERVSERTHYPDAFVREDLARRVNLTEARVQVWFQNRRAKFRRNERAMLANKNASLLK
Sequence of MSX2 (P35548 130-214): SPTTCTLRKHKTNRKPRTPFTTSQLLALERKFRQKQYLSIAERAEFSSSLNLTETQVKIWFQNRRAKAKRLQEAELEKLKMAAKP
Sequence of HOXA7 (Homo sapiens, UniProt P31268 116-202) (P31268 116-202): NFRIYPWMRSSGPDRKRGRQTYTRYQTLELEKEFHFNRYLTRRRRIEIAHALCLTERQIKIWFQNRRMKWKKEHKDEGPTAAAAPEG
Sequence of VAX1 (Homo sapiens, UniProt Q5SQQ9 86-172, K157R) (Q5SQQ9 86-172 K157R): as the sequence (Q5SQQ9 86-172 T142I) above, with I57T, K72R counted along it
Sequence of HOXA7 (Homo sapiens, UniProt P31268 116-202, W177C) (P31268 116-202 W177C): as the sequence (P31268 116-202) above, with W62C counted along it
Sequence of ALX4 (Homo sapiens, UniProt Q9H161 200-286, Q225E) (Q9H161 200-286 Q225E): as the sequence (Q9H161 200-286) above, with Q26E counted along it
Sequence of HOXA4 (Homo sapiens, UniProt Q00056 201-287, W262R) (Q00056 201-287 W262R): as the sequence (Q00056 201-287) above, with W62R counted along it
Sequence of PRRX1 (Homo sapiens, UniProt P54821 80-166) (P54821 80-166): as the sequence (P54821 80-166 F113S) above, with S34F counted along it
Sequence of HOXA2 (O43364 129-215 R185T): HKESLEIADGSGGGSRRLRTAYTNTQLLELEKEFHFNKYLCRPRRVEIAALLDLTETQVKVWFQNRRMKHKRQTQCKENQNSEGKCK
Sequence of HOXB6 (Homo sapiens, UniProt P17509 132-218) (P17509 132-218): as the sequence (P17509 132-218 K202E) above, with E71K counted along it
Sequence of ALX1 (Homo sapiens, UniProt Q15699 118-204, L144V) (Q15699 118-204 L144V): as the sequence (Q15699 118-204) above, with L27V counted along it
Sequence of ALX1 (Homo sapiens, UniProt Q15699 118-204, L144R) (Q15699 118-204 L144R): as the sequence (Q15699 118-204) above, with L27R counted along it
Sequence of HOXA4 (Homo sapiens, UniProt Q00056 201-287, W262F) (Q00056 201-287 W262F): as the sequence (Q00056 201-287) above, with W62F counted along it

Sequence	binding signal (VENTX)	binding signal (HOXA4 [1])	binding signal (HOXA7 [2])	binding signal (ALX4 [3])	binding signal (PRRX1 [4])	binding signal (HOXB6 [5])	binding signal (ALX4 [6])	binding signal (HOXA2)	binding signal (ALX1 [7])	binding signal (ALX1 [8])	binding signal (HOXA4 [9])	binding signal (MSX2)	binding signal (VAX1 [10])	binding signal (HOXA7 [11])	binding signal (ALX1 [12])	binding signal (HOXA4 [13])	binding signal (PRRX1 [14])	binding signal (VAX1 [15])	binding signal (HOXB6 [16])	binding signal (NKX2-5)
GCAATTAA	12.2 upbm affinity estimate (log intensity, higher = more binding, comparable within an allelic series)	10.6 upbm affinity estimate (log intensity, higher = more binding, comparable within an allelic series)	12.3 upbm affinity estimate (log intensity, higher = more binding, comparable within an allelic series)	13.8 upbm affinity estimate (log intensity, higher = more binding, comparable within an allelic series)	11.1 upbm affinity estimate (log intensity, higher = more binding, comparable within an allelic series)	10.1 upbm affinity estimate (log intensity, higher = more binding, comparable within an allelic series)	13.3 upbm affinity estimate (log intensity, higher = more binding, comparable within an allelic series)	13.2 upbm affinity estimate (log intensity, higher = more binding, comparable within an allelic series)	11.6 upbm affinity estimate (log intensity, higher = more binding, comparable within an allelic series)	11.3 upbm affinity estimate (log intensity, higher = more binding, comparable within an allelic series)	13.9 upbm affinity estimate (log intensity, higher = more binding, comparable within an allelic series)	14.1 upbm affinity estimate (log intensity, higher = more binding, comparable within an allelic series)	13.2 upbm affinity estimate (log intensity, higher = more binding, comparable within an allelic series)	8.72 upbm affinity estimate (log intensity, higher = more binding, comparable within an allelic series)	12.2 upbm affinity estimate (log intensity, higher = more binding, comparable within an allelic series)	11.8 upbm affinity estimate (log intensity, higher = more binding, comparable within an allelic series)	13.2 upbm affinity estimate (log intensity, higher = more binding, comparable within an allelic series)	12.9 upbm affinity estimate (log intensity, higher = more binding, comparable within an allelic series)	12.7 upbm affinity estimate (log intensity, higher = more binding, comparable within an allelic series)	
TAATTATA	11.9 upbm affinity estimate (log intensity, higher = more binding, comparable within an allelic series)	10.8 upbm affinity estimate (log intensity, higher = more binding, comparable within an allelic series)	11.8 upbm affinity estimate (log intensity, higher = more binding, comparable within an allelic series)	14.3 upbm affinity estimate (log intensity, higher = more binding, comparable within an allelic series)	11.8 upbm affinity estimate (log intensity, higher = more binding, comparable within an allelic series)	10.3 upbm affinity estimate (log intensity, higher = more binding, comparable within an allelic series)	13.9 upbm affinity estimate (log intensity, higher = more binding, comparable within an allelic series)	13.6 upbm affinity estimate (log intensity, higher = more binding, comparable within an allelic series)	12 upbm affinity estimate (log intensity, higher = more binding, comparable within an allelic series)	11.6 upbm affinity estimate (log intensity, higher = more binding, comparable within an allelic series)	14.2 upbm affinity estimate (log intensity, higher = more binding, comparable within an allelic series)	14 upbm affinity estimate (log intensity, higher = more binding, comparable within an allelic series)	13.4 upbm affinity estimate (log intensity, higher = more binding, comparable within an allelic series)	9 upbm affinity estimate (log intensity, higher = more binding, comparable within an allelic series)	12.7 upbm affinity estimate (log intensity, higher = more binding, comparable within an allelic series)	12.1 upbm affinity estimate (log intensity, higher = more binding, comparable within an allelic series)	13.6 upbm affinity estimate (log intensity, higher = more binding, comparable within an allelic series)	13.4 upbm affinity estimate (log intensity, higher = more binding, comparable within an allelic series)	12.3 upbm affinity estimate (log intensity, higher = more binding, comparable within an allelic series)	
CCCCAACG																				8.67 upbm affinity estimate (log intensity, higher = more binding, comparable within an allelic series)
TTAATTAA	12.4 upbm affinity estimate (log intensity, higher = more binding, comparable within an allelic series)	11 upbm affinity estimate (log intensity, higher = more binding, comparable within an allelic series)	12.2 upbm affinity estimate (log intensity, higher = more binding, comparable within an allelic series)	14.7 upbm affinity estimate (log intensity, higher = more binding, comparable within an allelic series)	12.1 upbm affinity estimate (log intensity, higher = more binding, comparable within an allelic series)	10.3 upbm affinity estimate (log intensity, higher = more binding, comparable within an allelic series)	14.7 upbm affinity estimate (log intensity, higher = more binding, comparable within an allelic series)	13.7 upbm affinity estimate (log intensity, higher = more binding, comparable within an allelic series)	12.3 upbm affinity estimate (log intensity, higher = more binding, comparable within an allelic series)	11.9 upbm affinity estimate (log intensity, higher = more binding, comparable within an allelic series)	14.3 upbm affinity estimate (log intensity, higher = more binding, comparable within an allelic series)	13.9 upbm affinity estimate (log intensity, higher = more binding, comparable within an allelic series)	13.6 upbm affinity estimate (log intensity, higher = more binding, comparable within an allelic series)	8.85 upbm affinity estimate (log intensity, higher = more binding, comparable within an allelic series)	12.9 upbm affinity estimate (log intensity, higher = more binding, comparable within an allelic series)	13.1 upbm affinity estimate (log intensity, higher = more binding, comparable within an allelic series)	13.7 upbm affinity estimate (log intensity, higher = more binding, comparable within an allelic series)	13.5 upbm affinity estimate (log intensity, higher = more binding, comparable within an allelic series)	12.5 upbm affinity estimate (log intensity, higher = more binding, comparable within an allelic series)	
CCTCTCGA																				11.3 upbm affinity estimate (log intensity, higher = more binding, comparable within an allelic series)
CGCGAGCC																				8.93 upbm affinity estimate (log intensity, higher = more binding, comparable within an allelic series)
ACGTCCCG																				8.79 upbm affinity estimate (log intensity, higher = more binding, comparable within an allelic series)
GTAATTAA	12.4 upbm affinity estimate (log intensity, higher = more binding, comparable within an allelic series)	10.9 upbm affinity estimate (log intensity, higher = more binding, comparable within an allelic series)	12.5 upbm affinity estimate (log intensity, higher = more binding, comparable within an allelic series)	14.4 upbm affinity estimate (log intensity, higher = more binding, comparable within an allelic series)	11.8 upbm affinity estimate (log intensity, higher = more binding, comparable within an allelic series)	10.3 upbm affinity estimate (log intensity, higher = more binding, comparable within an allelic series)	14 upbm affinity estimate (log intensity, higher = more binding, comparable within an allelic series)	13.9 upbm affinity estimate (log intensity, higher = more binding, comparable within an allelic series)	12.2 upbm affinity estimate (log intensity, higher = more binding, comparable within an allelic series)	11.8 upbm affinity estimate (log intensity, higher = more binding, comparable within an allelic series)	14.3 upbm affinity estimate (log intensity, higher = more binding, comparable within an allelic series)	14.1 upbm affinity estimate (log intensity, higher = more binding, comparable within an allelic series)	13.9 upbm affinity estimate (log intensity, higher = more binding, comparable within an allelic series)	9.01 upbm affinity estimate (log intensity, higher = more binding, comparable within an allelic series)	12.9 upbm affinity estimate (log intensity, higher = more binding, comparable within an allelic series)	12.9 upbm affinity estimate (log intensity, higher = more binding, comparable within an allelic series)	13.6 upbm affinity estimate (log intensity, higher = more binding, comparable within an allelic series)	13.9 upbm affinity estimate (log intensity, higher = more binding, comparable within an allelic series)	12.9 upbm affinity estimate (log intensity, higher = more binding, comparable within an allelic series)	
ATCCTTAG																				10.5 upbm affinity estimate (log intensity, higher = more binding, comparable within an allelic series)
TAATTAAA	12.1 upbm affinity estimate (log intensity, higher = more binding, comparable within an allelic series)	10.8 upbm affinity estimate (log intensity, higher = more binding, comparable within an allelic series)	11.9 upbm affinity estimate (log intensity, higher = more binding, comparable within an allelic series)	14.4 upbm affinity estimate (log intensity, higher = more binding, comparable within an allelic series)	11.9 upbm affinity estimate (log intensity, higher = more binding, comparable within an allelic series)	10.1 upbm affinity estimate (log intensity, higher = more binding, comparable within an allelic series)	14.1 upbm affinity estimate (log intensity, higher = more binding, comparable within an allelic series)	13.5 upbm affinity estimate (log intensity, higher = more binding, comparable within an allelic series)	11.9 upbm affinity estimate (log intensity, higher = more binding, comparable within an allelic series)	11.6 upbm affinity estimate (log intensity, higher = more binding, comparable within an allelic series)	14.1 upbm affinity estimate (log intensity, higher = more binding, comparable within an allelic series)	13.9 upbm affinity estimate (log intensity, higher = more binding, comparable within an allelic series)	13.4 upbm affinity estimate (log intensity, higher = more binding, comparable within an allelic series)	8.8 upbm affinity estimate (log intensity, higher = more binding, comparable within an allelic series)	12.6 upbm affinity estimate (log intensity, higher = more binding, comparable within an allelic series)	12.3 upbm affinity estimate (log intensity, higher = more binding, comparable within an allelic series)	13.6 upbm affinity estimate (log intensity, higher = more binding, comparable within an allelic series)	13.4 upbm affinity estimate (log intensity, higher = more binding, comparable within an allelic series)	12.3 upbm affinity estimate (log intensity, higher = more binding, comparable within an allelic series)	
AATTAATT	12.1 upbm affinity estimate (log intensity, higher = more binding, comparable within an allelic series)	10.8 upbm affinity estimate (log intensity, higher = more binding, comparable within an allelic series)	11.9 upbm affinity estimate (log intensity, higher = more binding, comparable within an allelic series)	14.7 upbm affinity estimate (log intensity, higher = more binding, comparable within an allelic series)	11.8 upbm affinity estimate (log intensity, higher = more binding, comparable within an allelic series)	10.2 upbm affinity estimate (log intensity, higher = more binding, comparable within an allelic series)	14.3 upbm affinity estimate (log intensity, higher = more binding, comparable within an allelic series)	13.4 upbm affinity estimate (log intensity, higher = more binding, comparable within an allelic series)	12.4 upbm affinity estimate (log intensity, higher = more binding, comparable within an allelic series)	12 upbm affinity estimate (log intensity, higher = more binding, comparable within an allelic series)	14 upbm affinity estimate (log intensity, higher = more binding, comparable within an allelic series)	14.1 upbm affinity estimate (log intensity, higher = more binding, comparable within an allelic series)	13.2 upbm affinity estimate (log intensity, higher = more binding, comparable within an allelic series)	8.91 upbm affinity estimate (log intensity, higher = more binding, comparable within an allelic series)	13 upbm affinity estimate (log intensity, higher = more binding, comparable within an allelic series)	12.2 upbm affinity estimate (log intensity, higher = more binding, comparable within an allelic series)	13.6 upbm affinity estimate (log intensity, higher = more binding, comparable within an allelic series)	13.1 upbm affinity estimate (log intensity, higher = more binding, comparable within an allelic series)	12.4 upbm affinity estimate (log intensity, higher = more binding, comparable within an allelic series)	
CATAATTA	12 upbm affinity estimate (log intensity, higher = more binding, comparable within an allelic series)	10.9 upbm affinity estimate (log intensity, higher = more binding, comparable within an allelic series)	12 upbm affinity estimate (log intensity, higher = more binding, comparable within an allelic series)	14.2 upbm affinity estimate (log intensity, higher = more binding, comparable within an allelic series)	11.6 upbm affinity estimate (log intensity, higher = more binding, comparable within an allelic series)	10.2 upbm affinity estimate (log intensity, higher = more binding, comparable within an allelic series)	13.7 upbm affinity estimate (log intensity, higher = more binding, comparable within an allelic series)	13.6 upbm affinity estimate (log intensity, higher = more binding, comparable within an allelic series)	12 upbm affinity estimate (log intensity, higher = more binding, comparable within an allelic series)	11.6 upbm affinity estimate (log intensity, higher = more binding, comparable within an allelic series)	14.3 upbm affinity estimate (log intensity, higher = more binding, comparable within an allelic series)	13.9 upbm affinity estimate (log intensity, higher = more binding, comparable within an allelic series)	13.6 upbm affinity estimate (log intensity, higher = more binding, comparable within an allelic series)	9.06 upbm affinity estimate (log intensity, higher = more binding, comparable within an allelic series)	12.6 upbm affinity estimate (log intensity, higher = more binding, comparable within an allelic series)	12.2 upbm affinity estimate (log intensity, higher = more binding, comparable within an allelic series)	13.6 upbm affinity estimate (log intensity, higher = more binding, comparable within an allelic series)	13.7 upbm affinity estimate (log intensity, higher = more binding, comparable within an allelic series)	12.4 upbm affinity estimate (log intensity, higher = more binding, comparable within an allelic series)	
ACCAGGGC																				8.77 upbm affinity estimate (log intensity, higher = more binding, comparable within an allelic series)
